Experimental data taken from PubChem BioAssay (NCI).
The panel holds about 79,000 compounds, 15% with a hit somewhere; the sample as a whole holds those more often. A number with no mark means an inactive call. Active and inactive are the calls of the source. Cut-off read from the data, not from the text of the source: active = growth inhibition above about 70%; inactive = the rest.

Tests used:
[1] = NCI Yeast Anticancer Drug Screen. Data for the rad50 strain (AID 155);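 note: 0% = growth of vehicle-only cultures of the same strain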; conditions: S. cerevisiae rad50 strain growth inhibition; at 50.0 µM; hits give high values
Summary of the method: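 Cells are treated with compound, grown, and their growth is then scored against vehicle-only cultures of the same repair-deficient yeast strain.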

[2] = NCI Yeast Anticancer Drug Screen. Data for the mec2-1 strain (AID 157); conditions: S. cerevisiae mec2-1 strain, at 50.0 µM, hits give high values
Summary of the method: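 Mutant yeast (mec2-1) grown with compound; growth inhibition relative to vehicle control reported.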

[3] = NCI Yeast Anticancer Drug Screen. Data for the sgs1 mgt1 strain (AID 161);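 note: 0% = growth of cultures given vehicle only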; conditions: S. cerevisiae sgs1 mgt1 strain, at 50.0 µM, hits give high values
Summary of the method: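 Percent growth inhibition was derived by comparing compound-exposed mutant yeast with vehicle-exposed cultures. The strain carries alterations in DNA damage repair.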

[4] = NCI Yeast Anticancer Drug Screen. Data for the cln2 rad14 strain (AID 165);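 note: 0% = growth equal to vehicle treated cultures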; conditions: S. cerevisiae cln2 rad14 strain, at 50.0 µM, hits give high values
Summary of the method: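 Readout is yeast growth inhibition versus vehicle-treated controls, using a strain with cln2 and rad14 alterations exposed to compound.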

[5] = NCI Yeast Anticancer Drug Screen. Data for the bub3 strain (AID 167); conditions: S. cerevisiae bub3 mutant strain, at 50.0 µM, hits give high values
Summary of the method: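 Part of a panel of yeast mutants defective in DNA damage repair or cell cycle regulation. Each strain is grown with compound, and inhibition is calculated relative to solvent-treated cultures.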

[6] = NCI Yeast Anticancer Drug Screen. Data for the mlh1 rad18 strain (AID 175); conditions: S. cerevisiae mlh1 rad18 strain growth inhibition; at 50.0 µM; hits give high values
Summary of the method: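 Genetically defined yeast (DNA repair-deficient) exposed to compounds; growth inhibition determined relative to vehicle.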

Row | Compound | growth inhibition [1] | growth inhibition [2] | growth inhibition [3] | growth inhibition [4] | growth inhibition [5] | growth inhibition [6]
1 | C1CCN(c2nsc(N3CCCCC3)n2)CC1 | -13.7% | -5.15% | 2.95% | -52.1% | -14.6% | 18.2%
2 | CSc1nc(C)cc(Nc2ccc(O)c(CN3CCOCC3)c2)n1 | 6.1% | -3.25% | -22% | -33.1% | -52% | 9.4%
3 | COc1ccc2cc(OC)ccc2c1 | 4.95% | -14.6% | -1.15% | 22% | 1.5% | 14%
4 | O=C1CCC(=O)N1c1ccc([I+]c2ccc(N3C(=O)CCC3=O)cc2)cc1 | 32.5% | 6.65% | 12.7% | 15.1% | -0.8% | 14.4%
5 | COC(=O)CCCCC#CCCCCC(=O)OC | 3.25% | 38.6% | -4.65% | -2.6% | 12.2% | 12.9%
6 | CCCCCCCCCCCC(=O)Nc1ccc(NC(C)=O)cc1 | 8.25% | 25.1% | 22.6% | -14% | 24.9% | 23.9%
7 | CCOC(=O)C1CSC(c2ccccc2)=N1 (stereo unspecified) | 8.75% | -4.4% | -2.35% | -4.25% | -8.35% | 27.1%
8 | CC(C)N=C(c1ccccc1)N(O)c1ccccc1 | -0.4% | 3.15% | -0.75% | -10.3% | 4.2% | 5.05%
9 | CC1CCP(=O)(c2ccccc2)CC1 (stereo unspecified) | 8.5% | -10.8% | -7.15% | 6.9% | -7.3% | -35.2%
10 | Cn1c(=O)c2c(nc(OCC[N+](C)(C)C)n2C)n(C)c1=O | 5% | 11.8% | -0.25% | 33.4% | 1.85% | 2.45%
11 | C=CCSc1nc2ccc(NCn3c(=S)sc4ccccc43)cc2s1 | 71.7% (active) | 65.2% | 85.7% (active) | 47.1% | 41.9% | 56.7%
12 | CCN(CC)CC(OC(C)=O)c1ccc2ccc3ccc(O)cc3c2c1 (stereo unspecified) | 15.9% | 7.85% | -7.55% | -5.55% | -3.25% | 19.1%
13 | COc1ccc(C2OC3=Nc4ccccc4NC3C2=O)cc1OC (stereo unspecified) | 11% | 16.3% | 20.7% | 5.25% | 15.3% | 16.4%
14 | CC(C)NC(=O)C1C2CCC(CC2)C1C(=O)NC(C)C (stereo unspecified) | 0.95% | 34.6% | -4% | -3.3% | 17.7% | 0.35%
15 | O=C1CCC2CCC(=O)N12 | 1.25% | -2.2% | -10.3% | 2.1% | -11.2% | 5.65%
16 | C=CCOC(=O)CCCCC(=O)OCC=C | 3.1% | 4.15% | 3.65% | 6.1% | 19.9% | 0.1%
17 | O=C1CSC(c2ccccc2C(F)(F)F)N1c1nncs1 (stereo unspecified) | 18.4% | 1% | 11.6% | -46% | -39.2% | 9.8%
18 | C[n+]1c(-c2ccc(/C=N/NC(=O)c3cc(O)c(C(=O)N/N=C/c4ccc(-c5cn6ccccc6[n+]5C)cc4)cc3O)cc2)cn2ccccc21 | -31% | -13.5% | -15.7% | -39.5% | -31.9% | -10.5%
19 | CC(=O)/C(=C/n1ccc(=O)[nH]c1=S)C(=O)Nc1ccccc1 | -23.1% | -20.5% | -18.6% | 11.2% | -12.7% | -22.1%
20 | O=C(Cn1c(=O)oc2ccc(C(=O)c3ccc(F)cc3)cc21)c1ccc([N+](=O)[O-])cc1 | -13.8% | -36% | -15.6% | -24.6% | -21.6% | -14.8%
21 | Nc1cn(C2CC(O)C(CO)O2)c(=O)[nH]c1=O (stereo unspecified) | 0% | -1.9% | -2.5% | 1% | -4.4% | -9.05%

Row | Compound | growth inhibition [1] | growth inhibition [2] | growth inhibition [3] | growth inhibition [4] | growth inhibition [5] | growth inhibition [6]
22 | COc1ccc([N+](=O)[O-])c(C#N)c1 | 5.95% | -2.2% | 3.35% | -9.75% | -9.4% | -46.6%
23 | S=C1NC(c2ccccc2)Nc2ccccc21 (stereo unspecified) | 6.5% | 15.9% | -5.5% | -40.3% | -12.9% | 3.75%
24 | Clc1nc2ccccc2c2ccccc12 | 36.5% | -3.6% | -4% | 29.5% | -13.2% | 4.5%
25 | O=c1/c(=C/c2ccc3c(c2)OCO3)sc2nnc(-c3ccco3)n12 | 1.85% | -30.1% | 17.9% | 20.6% | -19.9% | -3.35%
26 | COc1cc2nc(C)oc(=O)c2cc1OC | 19.1% | -16.8% | 10.9% | -28.4% | -12.3% | 0.85%
27 | Ic1ccc(N=Cc2cccs2)cc1 | 5.1% | -1.85% | 21.6% | 6.8% | 10.8% | 21.8%
28 | O=C(O)/C=C/n1c2ccccc2c(=O)c2ccccc21 | -10.1% | -13.8% | -20.9% | 8.9% | -7.7% | -15%
29 | Cc1ccccc1C1OC(=O)c2ccccc21 (stereo unspecified) | 17.7% | -8.85% | 4.45% | 4.2% | 15.2% | 27.6%
30 | CC(=O)c1sc(Nc2ccc(S(=O)(=O)Nc3nc(C)cc(C)n3)cc2)nc1C | 15.6% | -0.75% | 8.9% | 31.3% | -11.7% | -10.1%
31 | COC(=O)C(C(=O)OC)C(Br)(OC(C)=O)OC(C)=O | -8.95% | 8.2% | 4.55% | 6.65% | 11.1% | -3.35%
32 | Nc1ncc(C(=O)O)c(N)n1 | 15.8% | 4.6% | 3.75% | -19.2% | -12.3% | 33.6%
33 | CCN(CC)CCN1C(=O)c2cccc3c(N)c(OC)cc(c23)C1=O | 47.5% | -27.8% | -20.8% | -11.9% | -24.2% | -48.3%
34 | O=C(O)c1cc(C(=O)O)nc(C(=O)O)c1 | -23.9% | -12.1% | -16.1% | -29.9% | 5.7% | -0.6%
35 | CN1C(=O)N(C)C2(CCN(CCCCCCF)CC2)C1=O | -10.2% | -19.9% | -34.2% | -6.9% | -18.6% | -29.4%
36 | COc1ccc(/C(=N\N=C(N)N)C(c2ccc(OC)cc2)C2OC(=O)c3ccccc32)cc1 (stereo unspecified) | -12.2% | -4.85% | -4.65% | -64.8% | 16% | -18.7%
37 | C/C(=C(/C)c1cc[n+](C)cc1)c1cc[n+](C)cc1 | 74.4% (active) | 60.6% | 67% | 44.4% | 56.3% | 68.5%
38 | O=C1O/C(=C(\Br)c2cccc3ccccc23)c2ccccc21 | -18.1% | -30.4% | -34% | 11.2% | -27.6% | -18.3%
39 | O=C(Cn1c(-c2ccccc2)cc2ccccc21)N1CCOCC1 | -0.45% | -32.9% | -39% | -18.1% | 1.65% | -28.1%
40 | CC(=O)C1=CN(C)c2ccccc2S1 | 29.6% | 1.75% | 12.2% | -2.55% | -12.8% | 6.15%
41 | CC(C)OC(=O)NC1CCC2CCCCC2C1 (stereo unspecified) | 2.7% | 11.5% | -8.3% | -19.9% | 15.7% | -4.75%
